This assay is described as follows: activators of LNCaP cell differentiation, retest, confirmation, side scatter shift, flow cytometry (AID 1069).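 Note: LNCaP human prostate cancer cells in low-serum medium with charcoal-stripped FBS; percent of cells with raised granularity gated so DMSO controls show 10%.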 Particulars: 4 d, stronger effect = higher value.

Each structure is given as a SMILES string. Calls of active or inactive are those of the source.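 Rule for the calls: active = high combined rank on largest and smallest cell-count-weighted shift across three tests, rank score above 45, floors 50 and 25 (some results past the limit were not filed as active); inactive = the rest.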

Consider `CCOC(=O)N1CCN(C(=O)C2CCCN(Cc3nc(-c4ccc(Cl)cc4)oc3C)C2)CC1` (configuration not stated), for which the side scatter shift was 20% (inactive) (at 100 µM) and 4.15% (side scatter shift, at 10 µM).

`CCCCOC(=O)Nc1cc(C(=O)OC)ccc1C(=O)OC`: the side scatter shift reads like this: (at 100 µM) 21% (inactive); (side scatter shift, at 10 µM) 1.25%.

On to `Cc1ccccc1Cn1cnc2c(cnn2C(C)(C)C)c1=O`, for which the side scatter shift (at 100 µM) was 15.4% (inactive) and the side scatter shift (side scatter shift, at 10 µM) turned out to be 5.05%.

Consider `Nc1ccc(-c2nc3c(Cl)c(N)ccc3[nH]2)cc1`, for which the side scatter shift was 20.2% (inactive) (at 100 µM) and 4.7% (side scatter shift, at 10 µM).

`COCCCN(C(=O)Nc1ccccc1)C(C)c1ccncc1` (configuration not stated): the side scatter shift was 9.2% (inactive) (at 100 µM) and 2.8% (side scatter shift, at 10 µM).

As to `CCOC(=O)N1CCN(C(=O)Cc2ccc(-n3c(=O)[nH]c4ccccc4c3=O)cc2)CC1`, the side scatter shift (at 100 µM) is 6.3% (inactive) and the side scatter shift (side scatter shift, at 10 µM) is 2.6%.

As to `Cc1oc(-c2ccc(Cl)cc2)nc1CN1CCC(C(=O)NCc2cccnc2)CC1`, the side scatter shift is, setting by setting: (at 100 µM) 30% (inactive); (side scatter shift, at 10 µM) 5.8%.

For `CCOC(=O)N1CCN(C(=O)C2CCN(Cc3nc(-c4ccccc4C)oc3C)CC2)CC1`, the side scatter shift by setting is: (at 100 µM) 30.6% (inactive); (side scatter shift, at 10 µM) 5.15%.

Regarding `CCn1c(=O)cc(SCC(=O)NCCCN2CCN(c3ccc(F)cc3)CC2)c2ccccc21`, the side scatter shift runs as follows: (at 100 µM) 14.3% (inactive); (side scatter shift, at 10 µM) 21.6%.

`O=C(NCCCN1CCN(c2cccc(Cl)c2)CC1)c1nc(-c2ccncc2)no1`: the side scatter shift (at 100 µM) is 36.1% (inactive) and the side scatter shift (side scatter shift, at 10 µM) amounted to 2.15%.

Regarding `CCOC(=O)N1CCN(C(=O)CN(c2cccc(C(F)(F)F)c2)S(=O)(=O)c2ccccc2)CC1`, the side scatter shift is 11.7% (inactive) (at 100 µM) and 5.4% (side scatter shift, at 10 µM).

As for `CCN(CC)CCCNC(=O)c1cc2c(-c3ccc(Cl)cc3)nn(C)c2s1`, the side scatter shift is 61.5% (active) (at 100 µM) and 81.5% (side scatter shift, at 10 µM).

Consider `CCN1C=C(Cc2cccs2)C2=C(C1)C(c1cccs1)C(C#N)=C(N)O2` (configuration not stated), for which the side scatter shift by setting is: (at 100 µM) 20% (inactive); (side scatter shift, at 10 µM) 5.2%.

With `COc1ccc(-c2cc(C(F)(F)F)nc(N3CCN(C)CC3)n2)cc1`, the side scatter shift reads like this: (at 100 µM) 25% (inactive); (side scatter shift, at 10 µM) 13.6%.

In the case of `CCn1c(=O)cc(SCC(=O)NCCN2CCN(Cc3ccccc3)CC2)c2ccccc21`, the side scatter shift is 70.2% (active) (at 100 µM) and 6.85% (side scatter shift, at 10 µM).

Consider `Cc1cc(O)c(-c2cc(C(=O)Nc3ccc(S(=O)(=O)N4CCOCC4)cc3)[nH]n2)cc1C`, for which the side scatter shift (at 100 µM) is 5.6% (inactive) and the side scatter shift (side scatter shift, at 10 µM) was 9.8%.

As to `COc1ccc(CCN2CCC(Nc3nc4ccccc4n3Cc3ccc(F)cc3)CC2)cc1`, the side scatter shift reads like this: (at 100 µM) 0% (active); (side scatter shift, at 10 µM) 35.3%.

As to `CCOC(=O)c1cc2c(=O)n3ccccc3nc2n(CCCOC)c1=NC(=O)c1cccnc1`, the side scatter shift (at 100 µM) was 9.9% (inactive) and the side scatter shift (side scatter shift, at 10 µM) amounted to 5.75%.

Regarding `Cc1cccc(-c2nc(CN3CCCC(C(=O)NC4CCCC4)C3)c(C)o2)c1` (configuration not stated), the side scatter shift was 13.8% (inactive) (at 100 µM) and 8.5% (side scatter shift, at 10 µM).

Take `CN1CCN(c2oc(COc3ccc(-c4ccccc4)cc3)nc2C#N)CC1`: the side scatter shift was 40% (inactive) (at 100 µM) and 10.8% (side scatter shift, at 10 µM).

Turning to `CC(C)(C)c1ccc(C(O)CCCN2CCC(C(O)(c3ccccc3)c3ccccc3)CC2)cc1` (configuration not stated), the side scatter shift is 16.7% (inactive) (at 100 µM) and 14.8% (side scatter shift, at 10 µM).

These data come from PubChem BioAssay AID1069 (NMMLSC, 2008).
